From PubChem BioAssay AID1159580 (chemical genetic matrix, 2015)
“And” between values parts separate entries of the source, which are not always exact repeats. Equal values may be shown once. Hit rate of the full screen: of about 5,500 compounds, about 2,000 (36%) were called active. Another 18% or so got no clear call; they are omitted. Rule as the data show it: active = normalized growth mostly below about 0.91 (no sharp cut-off); inconclusive = no clear call, values can overlap the other calls; inactive = mostly above about 0.92. The list shows a part of the results.

Test: chemical genetic growth profiling, strain panel (AID 1159580);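 also: tested at 20 µM; growth read once vehicle control cultures reached saturation at 30 °C; 1 = growth at the plate median or of vehicle wells; lower values mean less growth of the strain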
Conditions: growth OD

For `COc1cc(-c2coc3cc(OCc4ccccc4)c(OC)c(O)c3c2=O)cc(O)c1OC`, the normalized growth (S. cerevisiae deletion strains, locus YAL013W, strain DEP1, stronger effect = lower value) was 0.788 (active), the normalized growth (S. cerevisiae deletion strains, locus YBR021W, strain FUR4, stronger effect = lower value) was 0.908 (inactive) and the normalized growth (S. cerevisiae deletion strains, locus YBR229C, strain ROT2, stronger effect = lower value) was 0.985 (inactive). The normalized growth (S. cerevisiae deletion strains, locus YCL029C, strain bik1, stronger effect = lower value) was 0.962 (inactive), the normalized growth (S. cerevisiae deletion strains, locus YDL035C, strain GPR1, stronger effect = lower value) was 0.757 (active) and the normalized growth (S. cerevisiae deletion strains, locus YDL074C, strain BRE1, stronger effect = lower value) was 0.764 (active). The normalized growth (S. cerevisiae deletion strains, locus YDL101C, strain DUN1, stronger effect = lower value) was 0.918 (inactive), the normalized growth (S. cerevisiae deletion strains, locus YDL185W, strain tfp1, stronger effect = lower value) was 0.968 (inactive) and the normalized growth (S. cerevisiae deletion strains, locus YDL192W, strain arf1, stronger effect = lower value) was 0.864 (active). The normalized growth (S. cerevisiae deletion strains, locus YDR101C, strain arx1, stronger effect = lower value) was 0.958 (inactive), the normalized growth (S. cerevisiae deletion strains, locus YDR150W, strain NUM1, stronger effect = lower value) was 0.911 (inactive) and the normalized growth (S. cerevisiae deletion strains, locus YDR162C, strain NBP2, stronger effect = lower value) was 0.714 (active). The normalized growth (S. cerevisiae deletion strains, locus YDR318W, strain mcm21, stronger effect = lower value) was 0.877 (active), the normalized growth (S. cerevisiae deletion strains, locus YDR388W, stronger effect = lower value) was 0.954 (inactive) and the normalized growth (S. cerevisiae deletion strains, locus YDR502C, strain sam2, stronger effect = lower value) was 0.901 (active). For the same molecule, the normalized growth (S. cerevisiae deletion strains, locus YEL061C, strain CIN8, stronger effect = lower value) was 0.821 (active), the normalized growth (S. cerevisiae deletion strains, locus YER110C, stronger effect = lower value) was 1 (inactive) and the normalized growth (S. cerevisiae deletion strains, locus YER155C, strain BEM2, stronger effect = lower value) was 0.946 (inactive). For the same molecule, the normalized growth (S. cerevisiae deletion strains, locus YER167W, strain BCK2, stronger effect = lower value) was 0.879 (active), the normalized growth (S. cerevisiae deletion strains, locus YGL078C, strain dbp3, stronger effect = lower value) was 0.937 (inactive) and the normalized growth (S. cerevisiae deletion strains, locus YGL086W, strain mad1, stronger effect = lower value) was 0.841 (active). The normalized growth (S. cerevisiae deletion strains, locus YGL248W, strain PDE1, stronger effect = lower value) was 0.787 (active), the normalized growth (S. cerevisiae deletion strains, locus YGR135W, strain pre9, stronger effect = lower value) was 0.836 (active) and the normalized growth (S. cerevisiae deletion strains, locus YGR252W, strain gcn5, stronger effect = lower value) was 0.81 (inactive). The normalized growth (S. cerevisiae deletion strains, locus YHR030C, strain SLT2, stronger effect = lower value) was 0.808 (active) and 1.01 (inactive), the normalized growth (S. cerevisiae deletion strains, locus YHR079C, strain IRE1 (second series), stronger effect = lower value) was 0.967 (inactive) and the normalized growth (S. cerevisiae deletion strains, locus YHR079C, strain IRE1, stronger effect = lower value) was 1.01 (inactive). The normalized growth (S. cerevisiae deletion strains, locus YHR094C, strain hxt1, stronger effect = lower value) was 1 (inactive), the normalized growth (S. cerevisiae deletion strains, locus YHR129C, strain ARP1, stronger effect = lower value) was 0.783 (active) and the normalized growth (S. cerevisiae deletion strains, locus YHR200W, strain rpn10, stronger effect = lower value) was 0.883 (active). The normalized growth (S. cerevisiae deletion strains, locus YIL066C, strain RNR3, stronger effect = lower value) was 0.733 (active), the normalized growth (S. cerevisiae deletion strains, locus YIL073C, strain SPO22, stronger effect = lower value) was 0.685 (inactive) and the normalized growth (S. cerevisiae deletion strains, locus YIL125W, strain kgd1, stronger effect = lower value) was 1 (inactive). The normalized growth (S. cerevisiae deletion strains, locus YIR030C, strain dcg1, stronger effect = lower value) was 0.979 (inactive), the normalized growth (S. cerevisiae deletion strains, locus YJL095W, strain BCK1, stronger effect = lower value) was 0.778 (active) and 1.02 (inactive) and the normalized growth (S. cerevisiae deletion strains, locus YJL134W, strain LCB3, stronger effect = lower value) was 0.981 (inactive). For the same molecule, the normalized growth (S. cerevisiae deletion strains, locus YJL168C, strain set2, stronger effect = lower value) was 0.993 (inactive), the normalized growth (S. cerevisiae deletion strains, locus YJL187C, strain SWE1 (second series), stronger effect = lower value) was 0.837 (active) and the normalized growth (S. cerevisiae deletion strains, locus YJR043C, strain POL32, stronger effect = lower value) was 0.747 (active). The normalized growth (S. cerevisiae deletion strains, locus YJR066W, strain TOR1, stronger effect = lower value) was 0.95 (inactive), the normalized growth (S. cerevisiae deletion strains, locus YKL009W, strain mrt4, stronger effect = lower value) was 0.922 (inactive) and the normalized growth (S. cerevisiae deletion strains, locus YKL068W, stronger effect = lower value) was 1.02 (inactive). The normalized growth (S. cerevisiae deletion strains, locus YKL085W, strain MDH1 (second series), stronger effect = lower value) was 0.996 (inactive), the normalized growth (S. cerevisiae deletion strains, locus YKL085W, strain MDH1, stronger effect = lower value) was 0.996 (inactive) and the normalized growth (S. cerevisiae deletion strains, locus YKR001C, strain vps1, stronger effect = lower value) was 0.88 (active). For the same molecule, the normalized growth (S. cerevisiae deletion strains, locus YLR039C, strain RIC1, stronger effect = lower value) was 0.86 (inactive), the normalized growth (S. cerevisiae deletion strains, locus YLR058C, strain SHM2, stronger effect = lower value) was 0.863 (active) and the normalized growth (S. cerevisiae deletion strains, locus YLR102C, strain apc9, stronger effect = lower value) was 0.998 (inactive). The normalized growth (S. cerevisiae deletion strains, locus YLR113W, strain HOG1, stronger effect = lower value) was 1.02 (inactive), the normalized growth (S. cerevisiae deletion strains, locus YLR262C, strain YPT6, stronger effect = lower value) was 0.857 (inactive) and the normalized growth (S. cerevisiae deletion strains, locus YLR268W, strain sec22, stronger effect = lower value) was 0.903 (inactive). The normalized growth (S. cerevisiae deletion strains, locus YLR330W, strain CHS5, stronger effect = lower value) was 0.827 (active), the normalized growth (S. cerevisiae deletion strains, locus YLR342W, strain FKS1 (second series), stronger effect = lower value) was 0.785 (active) and the normalized growth (S. cerevisiae deletion strains, locus YLR371W, strain rom2, stronger effect = lower value) was 0.86 (active). The normalized growth (S. cerevisiae deletion strains, locus YLR418C, strain cdc73, stronger effect = lower value) was 0.705 (active), the normalized growth (S. cerevisiae deletion strains, locus YML016C, strain PPZ1, stronger effect = lower value) was 0.846 (active) and the normalized growth (S. cerevisiae deletion strains, locus YML032C, strain rad52, stronger effect = lower value) was 0.956 (inactive). The normalized growth (S. cerevisiae deletion strains, locus YML124C, strain tub3, stronger effect = lower value) was 0.964 (inactive), the normalized growth (S. cerevisiae deletion strains, locus YMR078C, strain ctf18, stronger effect = lower value) was 1.01 (inactive) and the normalized growth (S. cerevisiae deletion strains, locus YMR223W, strain ubp8, stronger effect = lower value) was 0.877 (active). The normalized growth (S. cerevisiae deletion strains, locus YMR263W, strain SAP30, stronger effect = lower value) was 0.893 (inactive), the normalized growth (S. cerevisiae deletion strains, locus YMR307W, strain GAS1, stronger effect = lower value) was 0.736 (inactive) and the normalized growth (S. cerevisiae deletion strains, locus YNL067W, strain RPL9B, stronger effect = lower value) was 0.829 (active). For the same molecule, the normalized growth (S. cerevisiae deletion strains, locus YNL153C, strain GIM3, stronger effect = lower value) was 0.843 (active), the normalized growth (S. cerevisiae deletion strains, locus YNL183C, strain NPR1, stronger effect = lower value) was 0.972 (inactive) and the normalized growth (S. cerevisiae deletion strains, locus YNL233W, strain BNI4, stronger effect = lower value) was 0.796 (active). For the same molecule, the normalized growth (S. cerevisiae deletion strains, locus YNL250W, strain rad50, stronger effect = lower value) was 0.945 (inactive), the normalized growth (S. cerevisiae deletion strains, locus YNL271C, strain bni1, stronger effect = lower value) was 0.979 (inactive) and the normalized growth (S. cerevisiae deletion strains, locus YNL298W, strain CLA4, stronger effect = lower value) was 0.989 (inactive). For the same molecule, the normalized growth (S. cerevisiae deletion strains, locus YNL307C, strain MCK1, stronger effect = lower value) was 0.844 (active), the normalized growth (S. cerevisiae deletion strains, locus YNL322C, strain KRE1, stronger effect = lower value) was 0.823 (active) and the normalized growth (S. cerevisiae deletion strains, locus YNR052C, strain pop2, stronger effect = lower value) was 0.951 (inactive). For the same molecule, the normalized growth (S. cerevisiae deletion strains, locus YOL006C, strain TOP1, stronger effect = lower value) was 0.449 (active), the normalized growth (S. cerevisiae deletion strains, locus YOL012C, strain htz1) was 0.39 (inactive) and the normalized growth (S. cerevisiae deletion strains, locus YOL147C, strain pex11, stronger effect = lower value) was 0.955 (inactive). For the same molecule, the normalized growth (S. cerevisiae deletion strains, locus YOR061W, strain CKA2, stronger effect = lower value) was 0.848 (active), the normalized growth (S. cerevisiae deletion strains, locus YOR069W, strain VPS5, stronger effect = lower value) was 0.834 (active) and the normalized growth (S. cerevisiae deletion strains, locus YOR136W, strain idh2, stronger effect = lower value) was 0.97 (inactive). For the same molecule, the normalized growth (S. cerevisiae deletion strains, locus YOR144C, strain elg1, stronger effect = lower value) was 0.988 (inactive), the normalized growth (S. cerevisiae deletion strains, locus YOR184W, strain ser1, stronger effect = lower value) was 0.896 (inactive) and the normalized growth (S. cerevisiae deletion strains, locus YOR231W, strain MKK1, stronger effect = lower value) was 1.02 (inactive). For the same molecule, the normalized growth (S. cerevisiae deletion strains, locus YOR316C, strain cot1, stronger effect = lower value) was 0.996 (inactive), the normalized growth (S. cerevisiae deletion strains, locus YPL241C, strain CIN2, stronger effect = lower value) was 0.974 (inactive) and the normalized growth (S. cerevisiae deletion strains, locus YPL256C, strain CLN2, stronger effect = lower value) was 1 (inactive). The normalized growth (S. cerevisiae deletion strains, locus YPR119W, strain clb2, stronger effect = lower value) was 1 (inactive), the normalized growth (S. cerevisiae deletion strains, locus YPR141C, strain kar3, stronger effect = lower value) was 1.01 (inactive) and the normalized growth (S. cerevisiae deletion strains, locus YPR163C, strain tif3, stronger effect = lower value) was 0.837 (active). The normalized growth (S. cerevisiae deletion strains, locus YPR167C, strain met16, stronger effect = lower value) was 0.871 (active), the normalized growth (S. cerevisiae deletion strains, strain wtn01, stronger effect = lower value) was 0.849 (active) and the normalized growth (S. cerevisiae strains, strain wild type, stronger effect = lower value) was 0.663 (active).
